Screening results from PubChem BioAssay.
Only some compounds are listed: those with a hit (about 1.6% of all), similar ones and a draw of the others.
PrPC surface inh: inhibitors of human cell surface prion protein PrPC, primary screen, cell-based, TR-FRET. Major prion protein (Homo sapiens), P04156. TR-FRET read-out. inhibition, % at 13.8 µM. actives 0.43% (n = 370,000). AID 720596, 2013; in the data active = inhibition above about 24%; also: 0% = median of the test wells and 100% = reference compound wells
PfHsp40 yeast: rescue of yeast from PfHsp40 toxicity, primary screen, S. cerevisiae, ATP luminescence; S. cerevisiae expressing PfHsp40, growth rescue; growth rescue, % at 12.5 µM; actives 0.68% (n = 340,000); AID 504582, 2011; in the data active = growth rescue above about 28%, passing the limit was not always enough;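 also: yeast W303a lacking pdr1 and pdr3 grown in galactose medium; growth measured after three days at 30 °C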
SSB-PriA inh: inhibitors of Klebsiella pneumoniae PriA binding to SSB C-terminal tail, primary screen, biochemical, AlphaScreen. inhibition, % at 33 µM. actives 0.6% (n = 430,000). AlphaScreen SSBct-PriA binding, biotinylated peptide. PriA–SSB C-terminal tail interaction (Klebsiella pneumoniae); in the data active = inhibition mostly above about 37%, no sharp cut-off; inactive = mostly below about 20%;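 also: plate controls were negative control peptide for no effect and reference peptide for full effect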
PrP 5UTR inh: inhibition of PrP 5' UTR reporter expression | cell-based PrP 5' UTR mRNA reporter, plate reader | inhibition, % (no concentration beside the values) | actives 0.35% (n = 340,000); in the data active = inhibition above about 52%; also: 0 = median of the neutral control wells
3CLpro inhibitor: SARS-CoV 3CLpro protease inhibitors, primary screen, biochemical, quenched FRET. Replicase polyprotein 1ab (Severe acute respiratory syndrome coronavirus), P0C6X7. recombinant SARS-CoV 3CLpro, quenched FRET peptide cleavage. inhibition, % at 6 µM. actives 0.14% (n = 290,000). AID 1706, 2009; in the data active = inhibition above about 12%
Vc quorum ag: inducers of Vibrio cholerae quorum light production without autoinducers, primary screen, BH1578 luxS cqsA deficient, single point; V. cholerae BH1578 lux reporter, luminescence, 6 h; activation, % at 18.7 µM; actives 0.16% (n = 350,000); in the data active = activation mostly above about 9.7%, no sharp cut-off
* marks the source's active call; other numbers are inactive results; i = inactive; ? = inconclusive; · = no result shown; ! = not confirmed by another sample.

SMILES | PrPC surface inh | PfHsp40 yeast | SSB-PriA inh | PrP 5UTR inh | 3CLpro inhibitor | Vc quorum ag
CCCN1CCCc2cc(CCNC(=O)COc3ccc(C)cc3)ccc21 | · | · | 64 | · | · | ·
S=c1[nH]cc(Oc2ccc(Cl)cc2Cl)c(=S)[nH]1 | 22 | · | 10 | · | · | 0
O=C(Nc1cccc(C(F)(F)F)c1)c1cccnc1NCCc1ccccc1 | 12 | 389* | -65 | -29 | -2 | 0
OCCN1CCN(c2nc(-c3ccccc3)c3cc(Cl)ccc3n2)CC1 | -25 | 0 | -3 | 2 | 5 | 0
COc1ccc(NC(=O)Cn2ncn3nc(-c4ccccc4)cc3c2=O)cc1Cl | · | · | -15 | · | · | ·
Cc1ccc(NC(=O)CCC(=O)NNC(=O)COc2ccc([N+](=O)[O-])cc2)cc1C | 6 | 3 | -5 | -44 | -1 | i
CCOCCCNC(=O)C(NC(=O)c1ccc(NC(C)=O)cc1)c1ccc(C)cc1 (configuration not stated) | -1 | 0 | 3 | -41 | 4 | 0
O=C(NCc1ccco1)C(=O)NC[C@@H](c1cccs1)N1CCc2ccccc21 | · | · | -6 | · | · | ·
COc1cc2ncnc(NCc3ccco3)c2cc1OC | -5 | -1 | -11 | -17 | 0 | i
C#CCSc1nnnn1-c1ccc(Br)c(C)c1 | 0 | 1 | 83* | -22 | 1 | -1
CCCN1CCCc2cc(CCNC(=O)COc3ccc(F)cc3)ccc21 | · | · | 78* | · | · | ·
O=C(Nc1ccc2c(c1)N(S(=O)(=O)c1ccc(F)cc1)CCC2)c1cc(=O)c2ccccc2o1 | · | · | 9 | · | · | ·
O=C(Nc1nc(-c2ccccn2)cs1)c1ccccc1[N+](=O)[O-] | · | · | 105* | · | · | ·
CC[C@@H](C)[C@H](NC(=O)OC(C)(C)C)c1nnc(S(=O)(=O)Cc2cc(C)ccc2C)o1 | 5 | ? | -37 | -21 | -1 | i
O=c1c2cc(Cl)ccc2nc(-c2ccc([N+](=O)[O-])cc2)n1O | 0 | 179* | -10 | -27 | 4 | i
COc1ccc(C(NC(C)=O)c2cc(Cl)c3cccnc3c2O)cc1 (configuration not stated) | 28* | 2 | 43 | -3 | -4 | 0
CCN(c1ccccc1)S(=O)(=O)c1ccc(C(=O)N(CCCN(C)C)c2nc3c(C)cccc3s2)cc1 | -15 | 0 | 36*! | -26 | -2 | i
Cc1ccc(C2(C)NC(=O)N(CC(=O)Nc3nc(-c4ccccn4)cs3)C2=O)cc1 (configuration not stated) | 5 | 0 | 85* | 13 | · | i
O=c1[nH]c(-c2ccccn2)nc2sc(-c3ccccc3)cc12 | -3 | 177* | -13 | -60 | -2 | ·
C=C(C)C(=O)Nc1cccc(C2=NOC3(C2)C[C@@H](C(N)=O)N(C(=O)CCCCC)C3)c1 (some centres not stated) | -6 | -2 | 61* | -6 | · | ·
Cc1onc(-c2ccccc2)c1C(=O)NC(=S)NNC(=O)c1ccco1 | 2 | 50* | 0 | 0 | 1 | 1
CC(C)CC(NC(=O)C1CCC(C)CC1)C(=O)NCCN1CCOCC1 (configuration not stated) | -2 | 1 | 5 | -14 | 4 | -1
COc1cccc(OCC(=O)Nc2cc(NC(=O)COc3cccc(OC)c3)cc(C(=O)O)c2)c1 | 4 | -1 | -10 | 3 | 4 | 42*
CCc1ccc(OC(=O)CN2C(=O)c3ccccc3C2=O)cc1 | 7 | 2 | -9 | -24 | 7 | i
CCOc1ccc(Nc2ccc([N+](=O)[O-])c3nonc23)cc1 | -49 | 1 | 78* | -48 | 2 | i
SMILES | PrPC surface inh | PfHsp40 yeast | SSB-PriA inh | PrP 5UTR inh | 3CLpro inhibitor | Vc quorum ag
O=[N+]([O-])c1nn(-c2ccccc2)n(O)c1=NC1CCCCCC1 | · | · | 64* | · | · | ·
Cn1nc(CNC(=O)Nc2cccs2)cc1-c1ccncc1 | · | · | -15 | · | · | ·
Cn1nccc1C(=O)Nc1ccc2scnc2c1 | · | · | -14 | · | · | ·
CCCN1CCCc2cc(CCNC(=O)C(=O)NC3CC3)ccc21 | · | · | 37 | · | · | ·
CN(C)n1cccc1/C=C(\C#N)S(=O)(=O)c1ccc(Cl)cc1 | -5 | 49* | -19 | -93 | -1 | i
O=C(Cn1cnc(-c2ccc(Cl)cc2)cc1=O)N1CCOCC1 | · | · | 6 | · | · | ·
